Results filed as inconclusive are left out. Calls of active or inactive are those of the source. Calls follow the shape of the dose curve; as a rule, active = well fitted inhibition curve with a large enough effect; inconclusive = small, poorly fitted or top-dose-only effect; inactive = flat fitted curve, though single readings scatter.
Experiments:
Test in all cases: qHTS profiling for inhibitors of Plasmodium falciparum proliferation (AID 504749); also: nearly all actives have a fitted effect of over 60% in size
[1] = system: ATS95; conditions: P. falciparum in erythrocytes, SYBR Green DNA, 72 h; series mostly up to 12.8 µM
Summary of the method: (§1)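 Quantitative HTS: compounds pinned into medium, infected erythrocytes added (0.3% parasitemia, 2.5% hematocrit), 72 h culture at 37 C under 5% CO2. Saponin/Triton lysis with SYBR Green I, overnight RT, then fluorescence read.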

[2] = system: CP185; conditions: P. falciparum in erythrocytes, SYBR Green DNA, 72 h; series mostly up to 12.8 µM
Summary of the method: as §1

[3] = system: CP192; conditions: P. falciparum in erythrocytes, SYBR Green DNA, 72 h; series mostly up to 28.7 µM
Summary of the method: as §1

[4] = system: CP194; conditions: P. falciparum in erythrocytes, SYBR Green DNA, 72 h; series mostly up to 12.8 µM
Summary of the method: as §1

[5] = system: CP217; conditions: P. falciparum in erythrocytes, SYBR Green DNA, 72 h; series mostly up to 12.8 µM
Summary of the method: as §1

[6] = system: CP237; conditions: P. falciparum in erythrocytes, SYBR Green DNA, 72 h; series mostly up to 12.8 µM
Summary of the method: as §1

[7] = system: CP238; conditions: P. falciparum in erythrocytes, SYBR Green DNA, 72 h; series mostly up to 12.8 µM
Summary of the method: as §1

[8] = system: CP247; conditions: P. falciparum in erythrocytes, SYBR Green DNA, 72 h; series mostly up to 12.8 µM
Summary of the method: as §1

[9] = system: CP252; conditions: P. falciparum in erythrocytes, SYBR Green DNA, 72 h; series mostly up to 12.8 µM
Summary of the method: as §1

[10] = system: CP265; conditions: P. falciparum in erythrocytes, SYBR Green DNA, 72 h; series mostly up to 12.8 µM
Summary of the method: as §1

[11] = system: CP266; conditions: P. falciparum in erythrocytes, SYBR Green DNA, 72 h; series mostly up to 28.7 µM
Summary of the method: as §1

[12] = system: CP269; conditions: P. falciparum in erythrocytes, SYBR Green DNA, 72 h; series mostly up to 12.8 µM
Summary of the method: as §1

[13] = system: CP305; conditions: P. falciparum in erythrocytes, SYBR Green DNA, 72 h; series mostly up to 12.8 µM
Summary of the method: as §1

[14] = system: CP325; conditions: P. falciparum in erythrocytes, SYBR Green DNA, 72 h; series mostly up to 12.8 µM
Summary of the method: as §1

[15] = system: CP335; conditions: P. falciparum in erythrocytes, SYBR Green DNA, 72 h; series mostly up to 12.8 µM
Summary of the method: as §1

[16] = system: DIV30; conditions: P. falciparum in erythrocytes, SYBR Green DNA, 72 h; series mostly up to 12.8 µM
Summary of the method: as §1

[17] = system: P94_40; conditions: P. falciparum in erythrocytes, SYBR Green DNA, 72 h; series mostly up to 12.8 µM
Summary of the method: as §1

[18] = system: PC26; conditions: P. falciparum in erythrocytes, SYBR Green DNA, 72 h; series mostly up to 12.8 µM
Summary of the method: as §1

[19] = system: SC27B; conditions: P. falciparum in erythrocytes, SYBR Green DNA, 72 h; series mostly up to 12.8 µM
Summary of the method: as §1

[20] = system: TAB109; conditions: P. falciparum in erythrocytes, SYBR Green DNA, 72 h; series mostly up to 12.8 µM
Summary of the method: as §1

Measured: Potency

O=C(Cc1cccs1)NC1C(=O)N2C(C(=O)[O-])=C(C[n+]3ccccc3)CSC12 (stereo not given)
inactive: [1] | [2] | [3] | [4] | [5] | [6] | [7] | [8] | [9] | [10] | [11] | [12] | [13] | [14] | [15] | [16] | [17] | [18] | [19] | [20]

CC(C)N1CCN(c2ccc(OC[C@@H]3CO[C@@](Cn4cncn4)(c4ccc(Cl)cc4Cl)O3)cc2)CC1
inactive: [1] | [2] | [4] | [5] | [6] | [7] | [8] | [9] | [10] | [12] | [13] | [14] | [15] | [16] | [17] | [18] | [19] | [20]

C[C@@H]1CCC[C@H](C)N1NC(=O)c1ccc(Cl)c(S(N)(=O)=O)c1
inactive: [1] | [2] | [3] | [4] | [5] | [6] | [7] | [8] | [9] | [10] | [11] | [12] | [13] | [14] | [15] | [16] | [17] | [18] | [19] | [20]

C[N+](C)(C)CC(O)CC(=O)O (stereo not given)
inactive: [1] | [2] | [3] | [4] | [5] | [6] | [7] | [8] | [9] | [10] | [11] | [12] | [13] | [14] | [15] | [16] | [17] | [18] | [19] | [20]

CN(C)CC/C=C1\c2ccccc2CSc2ccccc21
inactive: [3] | [11]

CN1[C@@H]2CC[C@H]1CC(OC(=O)[C@@H](O)c1ccccc1)C2 (stereo not given in full)
inactive: [1] | [2] | [3] | [4] | [5] | [6] | [7] | [8] | [9] | [10] | [11] | [12] | [13] | [14] | [15] | [16] | [17] | [18] | [19] | [20]

CN1CCCC[C@@H]1CCN1c2ccccc2Sc2ccc(S(C)=O)cc21 (stereo not given in full)
inactive: [1] | [2] | [3] | [4] | [5] | [6] | [7] | [8] | [9] | [10] | [11] | [12] | [13] | [14] | [15] | [16] | [17] | [18] | [19] | [20]
